The values below come from the supplement of paper PMC9694430.

SMILES strings stand for the structures.

The subject of the assay is LOC_OS03G12390-cb001. The experiment in a line: thermal shift delta Tm vs DMSO control; higher = stronger stabilization (binding). Particulars: 12.5 µM; protein concentration 2 µM. The method, boiled down:
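Rice kinase domain constructs were expressed in E. coli, purified, and tested by differential scanning fluorimetry with compound added in DMSO. Each well of a 96-well plate held 19.5 μl of 2 μM kinase in 100 mM potassium phosphate pH 7.5, 150 mM NaCl, 10% glycerol and 5 × SYPRO Orange, and fluorescence was read from 25°C to 95°C at 0.05°C/s. The melting temperature shift is the mean of triplicates, taken against protein with DMSO alone after Boltzmann fitting.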
With `CCCCCCCCCCCCCCCCn1cc[n+](Cc2ccccc2)c1C`, the “thermal shift delta Tm” value was -3.77 °C.

On to `O=C(/C=C/c1ccc(O)c(O)c1)c1ccc(O)cc1O` [Butein], for which the “thermal shift delta Tm” value came out at 3.8 °C.

Take `NC(=O)c1ncn([C@@H]2O[C@H](CO)[C@@H](O)[C@H]2O)c1N` [AICAR (Acadesine)]: the “thermal shift delta Tm” value came out at 0.15 °C.

Turning to `COCCOc1ccc2c(c1)ncn2-c1ccc2cccc(N3CCC(N)CC3)c2n1`, the “thermal shift delta Tm” value came out at 1.73 °C.

`CCCCCCCCCCCCCCCCCCOP(=O)([O-])OC1CC[N+](C)(C)CC1` [Perifosine (KRX-0401)]: the “thermal shift delta Tm” value is -3.5 °C.

Consider `COc1ccc(-c2ccc3c(N4CCOCC4)nc(N4C[C@@H](C)O[C@@H](C)C4)nc3n2)cc1CO`, for which the “thermal shift delta Tm” value was determined as 0.03 °C.

For the compound `Cc1cc(Nc2nc(N[C@@H](C)c3ccc(F)cc3)c(C#N)cc2F)n[nH]1`, the “thermal shift delta Tm” value came to 4.41 °C.

Turning to `O=c1nc(N2CCOCC2)oc2c(-c3cccc4c3sc3ccccc34)cccc12`, the “thermal shift delta Tm” value was -0.44 °C.

Consider `Cn1cc(-c2ccc3nnc(C(F)(F)c4ccc5ncccc5c4)n3n2)cn1`, for which the “thermal shift delta Tm” value was 0.23 °C.

With `Cc1cc(C(C)Nc2ccccc2)c2nc(N3CCOCC3)cc(=O)n2c1` (stereo not given), the “thermal shift delta Tm” value is -0.12 °C.

Take `COc1cc(N2CCC(N(C)C)CC2)ccc1Nc1ncc(Cl)c(Nc2ccccc2P(C)(C)=O)n1`: the “thermal shift delta Tm” value was determined as 10.9 °C.

As to `CC(C)c1cnn2c(NCc3ccccc3)cc(NCCCCCCN)nc12`, the “thermal shift delta Tm” value is -0.19 °C.

Take `Cc1cc([C@@H](C)Nc2ccccc2C(=O)O)c2nc(N3CCOCC3)cc(=O)n2c1`: the “thermal shift delta Tm” value was found to be 0.3 °C.

For `CC(C)NC(=O)C1CCC(n2c(NC(=O)c3ccc(F)cc3)nc3ccc(CN4CCC(C(C)(C)O)CC4)cc32)CC1` (stereo not given) [Belizatinib (TSR-011)], the “thermal shift delta Tm” value is 6.22 °C.

As to `COc1ccc(-c2ccc3ncc4c(c3c2)n(-c2ccc(N3CCNCC3)c(C(F)(F)F)c2)c(=O)n4C)cn1`, the “thermal shift delta Tm” value was -0.28 °C.

Consider `CN1CCN(c2ccc3nc(-c4c(N)c5c(F)cccc5[nH]c4=O)[nH]c3c2)CC1` [Dovitinib (TKI-258, CHIR-258)], for which the “thermal shift delta Tm” value came out at 2.88 °C.

For `NC(=O)c1ccc2nc(-c3ccc(Oc4ccc(Cl)cc4)cc3)[nH]c2c1` [Chk2 Inhibitor II (BML-277)], the “thermal shift delta Tm” value worked out at 0.95 °C.

For the compound `CC1(C)OCCn2c1nc1c(N3CCOCC3)nc(-c3cnc(N)nc3)nc12`, the “thermal shift delta Tm” value is -0.14 °C.

As for `C=CC(=O)Nc1cccc(Nc2nc(Nc3ccc(OCCOC)cc3)ncc2F)c1`, the “thermal shift delta Tm” value came out at 6.16 °C.

On to `NC(=O)c1cnc(N[C@@H]2CCCC[C@@H]2N)nc1Nc1cccc(-n2nccn2)c1`, for which the “thermal shift delta Tm” value is 1.42 °C.

Turning to `CNC(=O)c1cc(Oc2ccc3nc(N[C@@H]4CCCC[C@H]4O)sc3c2)ccn1`, the “thermal shift delta Tm” value was 0.22 °C.

In the case of `CCn1c2ccccc2c2cc(Nc3ccnc(NCCCN4CCOCC4)n3)ccc21`, the “thermal shift delta Tm” value was -0.48 °C.

On to `CCC(=O)Nc1cccc(Oc2nc(Nc3ccc(N4CCN(C)CC4)cc3OC)ncc2Cl)c1`, for which the “thermal shift delta Tm” value came to 2.35 °C.

As to `CN1CCN(c2nc(C3=C(c4c[nH]c5ccccc45)C(=O)NC3=O)c3ccccc3n2)CC1` [Sotrastaurin], the “thermal shift delta Tm” value turned out to be 0.18 °C.

With `C=CCc1ccc(O)c(-c2ccc(O)c(CC=C)c2)c1` [Honokiol], the “thermal shift delta Tm” value is -0.04 °C.
